Source: PubChem BioAssay
Rab9 prom act: qHTS Assay for Rab9 Promoter Activators; Huh7 Rab9 promoter-luciferase reporter, luminescence, 24 h; Potency, µM (highest dose often 9.22 µM), most hits filed as activators; actives 2.8% (n = 320,000); AID 485297, 2010; also: nearly all actives have a fitted effect of over 60% in size
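Measured in stably transfected Huh7 cells bearing a Rab9 promoter–luciferase construct: 24 h compound treatment at 37 °C, followed by luminescence detection.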
ELG1 genotoxic: qHTS screen for small molecules that induce genotoxicity in human embryonic kidney (HEK293T) cells expressing luciferase-tagged ELG1 | HEK293T ELG1-luciferase reporter, luminescence, 16 h | actives 1.3% (n = 330,000) | Potency, µM (titrated, usually from 46 µM), most hits filed as activators | AID 504466, 2011; also: nearly all actives have a fitted effect of over 60% in size
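After overnight (16 hr) compound treatment at 37 °C, ELG1-luciferase HEK293T cells were lysed with ONE-Glo; luminescence quantified 30 min later at room temperature.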
NPC1 prom act: qHTS Assay for NPC1 Promoter Activators; AID 485313, 2010; actives 2.4% (n = 320,000); Potency, µM (highest dose often 9.22 µM), hits mostly activators; Huh7 NPC1 promoter luciferase reporter, 24 h; also: nearly all actives have a fitted effect of over 60% in size
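Compounds in DMSO were transferred onto Huh7 NPC1-luciferase reporter cells pre-incubated 2 h; after 24 h at 37 °C, Amplite reagent was dispensed and luminescence recorded 10 min later.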
FLuc counter: qHTS profiling assay for firefly luciferase inhibitor/activator using purifed enzyme and Km concentrations of substrates (counterscreen for miR-21 project); purified FLuc, Km substrates, luminescence inhibition; Potency, µM (top dose mostly 57.5 µM), most hits filed as inhibitors; actives 6.9% (n = 360,000); also: nearly all actives have a fitted effect of over 55% in size
Target sequence (P08659 whole entry, looked up): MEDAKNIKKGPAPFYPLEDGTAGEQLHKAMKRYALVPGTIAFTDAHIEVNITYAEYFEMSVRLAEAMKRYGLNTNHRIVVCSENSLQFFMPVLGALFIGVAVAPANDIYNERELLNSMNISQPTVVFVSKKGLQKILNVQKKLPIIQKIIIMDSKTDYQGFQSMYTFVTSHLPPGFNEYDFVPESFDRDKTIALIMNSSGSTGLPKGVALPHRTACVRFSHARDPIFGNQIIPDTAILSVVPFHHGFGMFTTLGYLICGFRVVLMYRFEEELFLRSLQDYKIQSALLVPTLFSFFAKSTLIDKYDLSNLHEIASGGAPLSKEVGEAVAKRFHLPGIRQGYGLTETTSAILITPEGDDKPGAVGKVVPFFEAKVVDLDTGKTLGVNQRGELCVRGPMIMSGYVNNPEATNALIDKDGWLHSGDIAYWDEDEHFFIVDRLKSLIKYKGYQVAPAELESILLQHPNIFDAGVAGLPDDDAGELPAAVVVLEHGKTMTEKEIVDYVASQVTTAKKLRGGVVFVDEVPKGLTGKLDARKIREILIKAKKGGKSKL
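Purified P. pyralis luciferase (10nM final) with 10uM D-luciferin and 10uM ATP (Km levels) in 50mM Tris acetate pH 7.5, 10mM Mg acetate, 0.01% Tween-20, 0.05% BSA; qHTS 6-point titration, ~60 µM downward; luminescence read.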
SMN2 splice up: qHTS Assay for Enhancers of SMN2 Splice Variant Expression. HEK293 SMN2-luciferase splicing reporter, luminescence, 30-36 h. Potency, µM (highest dose often 46.1 µM), most hits filed as activators. actives 2.8% (n = 210,000). AID 1458, 2008; also: nearly all actives have a fitted effect of over 55% in size
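HEK293 cells carry an SMN2 […]–luciferase reporter in which exon 7 inclusion puts luciferase in frame. Cells were plated 10-12 h before compound addition, then incubated 30-36 h at 37C. ONE-Glo luminescence was read; sodium butyrate at 4.5 mM final served as control.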
KinaseGlo FLuc: Counterscreen for Luciferase (Kinase-Glo TM) Inhibition; Luciferin 4-monooxygenase (Photuris pensylvanica), Q27757; Potency, µM (top dose mostly 38.3 µM), actives largely listed as inhibitors; actives 0.28% (n = 200,000); Kinase-Glo luciferase, ATP luminescence, 8 min; also: nearly all actives have a fitted effect of over 60% in size
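Light output from Kinase-Glo luciferase with luciferin and 10 uM ATP in 50 mM imidazole pH 7.2, KCl, MgCl2, Tween 20, BSA; compound pin-delivered, 8-min ambient incubation, then luminescence read.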
A number is an active result; [ ] = another dose, or the depositor's remark. In the library only some 7.4% were active in any assay of this set; here they are far more common. Calls follow the shape of the dose curve; as a rule, active = well fitted curve in the direction sought with a large enough effect; inconclusive = small, poorly fitted or top-dose-only effect, or another doubt; inactive = no such curve, though single readings can be large; an effect the other way counts as inactive or inconclusive.

How did COc1ccc(-n2nc(C(=O)NCC(=O)N3CCCCC3)c3ccccc3c2=O)c(OC)c1 do in these assays?
Rab9 prom act: inconclusive; ELG1 genotoxic: inconclusive; NPC1 prom act: inactive; FLuc counter: 3.79µM

What do the screens show for `COc1cccc(-c2cncnc2NCc2ccccc2)c1`?
SMN2 splice up: inactive; KinaseGlo FLuc: inactive

Results for COc1ccc2nc(NC(=O)c3ccoc3C)sc2c1 ?
Rab9 prom act: 0.45µM; ELG1 genotoxic: inconclusive; NPC1 prom act: 0.63µM; FLuc counter: 1.2µM; SMN2 splice up: 2µM; KinaseGlo FLuc: 3.2µM

What do the screens show for `COc1cccc(N=c2oc3ccccc3cc2-c2nc3ccccc3[nH]2)c1`?
Rab9 prom act: 1.58µM; ELG1 genotoxic: inconclusive; NPC1 prom act: 3.16µM; FLuc counter: 9.53µM; SMN2 splice up: 15.8µM; KinaseGlo FLuc: inactive

What do the screens show for `Cn1cnc2cc(NCc3ccccc3O)ccc21`?
Rab9 prom act: inactive; ELG1 genotoxic: inactive; NPC1 prom act: inactive; FLuc counter: inconclusive

What do the screens show for `Cn1nnc(NC(=S)NC(=O)c2cc3ccccc3o2)n1`?
Rab9 prom act: inactive; ELG1 genotoxic: inactive; NPC1 prom act: inactive; FLuc counter: inconclusive

How did O=C(O)c1cc(-c2ccc(/C=N/Nc3ccc(Cl)cc3)o2)ccc1Cl do in these assays?
Rab9 prom act: inactive; ELG1 genotoxic: inactive; NPC1 prom act: inactive; FLuc counter: 11µM; SMN2 splice up: inactive; KinaseGlo FLuc: inactive

Results for O=C(NC1CCCCCC1)C(=S)NCCc1ccccc1 ?
Rab9 prom act: inactive; ELG1 genotoxic: inactive; NPC1 prom act: inactive; FLuc counter: inconclusive; SMN2 splice up: inactive; KinaseGlo FLuc: inactive

What do the screens show for `O=C(c1ccccc1)c1c[nH]c2cc3c(cc2c1=O)OCCO3`?
Rab9 prom act: inconclusive; ELG1 genotoxic: inactive; NPC1 prom act: inactive; FLuc counter: inconclusive; SMN2 splice up: 22µM; KinaseGlo FLuc: inactive

What do the screens show for `O=C(CSc1nncn2c1cc1occc12)Nc1ccccc1C(F)(F)F`?
FLuc counter: inactive

What do the screens show for `CN1CCN(C2=NC(=O)/C(=C/c3ccccc3OS(=O)(=O)c3ccccc3)S2)CC1`?
Rab9 prom act: inactive; ELG1 genotoxic: inactive; NPC1 prom act: inactive; FLuc counter: inactive

What do the screens show for `COC(=O)c1cc(NC(=O)Cn2c(=O)oc3ccccc32)cc(C(=O)OC)c1`?
Rab9 prom act: inactive; ELG1 genotoxic: inactive; NPC1 prom act: inactive; FLuc counter: inactive

What do the screens show for `CCOc1ccccc1NC(=O)Nc1ccc2c(c1)OCO2`?
Rab9 prom act: inconclusive; ELG1 genotoxic: inactive; NPC1 prom act: inactive; FLuc counter: 21µM

Results for COc1ccc(NC(=O)c2cc(C)n(Cc3cccs3)c2C)cc1 ?
Rab9 prom act: 0.316µM; ELG1 genotoxic: inconclusive; NPC1 prom act: 0.562µM; FLuc counter: 0.849µM

How did O=C(CSC(=S)N1CCCC1)c1ccccc1 do in these assays?
Rab9 prom act: 0.4µM; ELG1 genotoxic: 0.58µM; NPC1 prom act: 0.63µM; FLuc counter: 1.1µM

What do the screens show for `CN(Cc1cccc(F)c1)C(=O)c1ccc(S(=O)(=O)N2CCOCC2)cc1`?
Rab9 prom act: inactive; ELG1 genotoxic: inactive; NPC1 prom act: inactive; FLuc counter: inactive

How did O=C(Nc1ccc2c(c1)OCO2)c1c(Cl)nc2sccn12 do in these assays?
Rab9 prom act: 3.2µM; ELG1 genotoxic: inconclusive; NPC1 prom act: inconclusive; FLuc counter: inconclusive; SMN2 splice up: inconclusive; KinaseGlo FLuc: inactive

What do the screens show for `COc1ccc(C23CC4CC(CC(C(=O)O)(C4)C2)C3)c(F)c1`?
Rab9 prom act: inactive[1.84 µM]; ELG1 genotoxic: inactive; NPC1 prom act: inactive; FLuc counter: inactive

What do the screens show for `CCN(CC)S(=O)(=O)c1cc(C(=O)Nc2ccc(Cl)cn2)ccc1C`?
Rab9 prom act: 1.6µM; ELG1 genotoxic: 1.8µM; NPC1 prom act: 1.8µM; FLuc counter: 2.4µM; SMN2 splice up: 1.6µM; KinaseGlo FLuc: inactive

Results for O=C(CSCc1ccco1)c1cccs1 ?
Rab9 prom act: 1.26µM; ELG1 genotoxic: 11.6µM; NPC1 prom act: 3.98µM; FLuc counter: 9.53µM; SMN2 splice up: inactive; KinaseGlo FLuc: inactive

Results for O=C(Cn1cc(S(=O)(=O)N2CCN(c3ccccc3F)CC2)c2ccccc2c1=O)NCCCN1CCCCCC1 ?
Rab9 prom act: inactive; ELG1 genotoxic: inactive; NPC1 prom act: inactive; FLuc counter: inactive; SMN2 splice up: inactive; KinaseGlo FLuc: inactive

How did CC(Cc1ccccn1)NC(=O)c1ccc(OC2CCN(CCc3ccccc3)CC2)cc1 (stereo not drawn) do in these assays?
Rab9 prom act: inactive; ELG1 genotoxic: inconclusive; NPC1 prom act: inactive; FLuc counter: inconclusive

How did Cc1ccc(C2=NN(S(C)(=O)=O)C(c3ccc4c(c3)OCO4)C2)cc1 (stereo not drawn) do in these assays?
Rab9 prom act: 2.51µM; ELG1 genotoxic: 5.17µM; NPC1 prom act: 3.55µM; FLuc counter: 1.69µM; SMN2 splice up: 17.8µM; KinaseGlo FLuc: inactive

How did O=c1/c(=C\c2cccnc2)sc2nc3ccccc3n12 do in these assays?
Rab9 prom act: inactive; ELG1 genotoxic: inconclusive; NPC1 prom act: inactive; FLuc counter: inactive[2.3 µM]; SMN2 splice up: inconclusive; KinaseGlo FLuc: inactive

Results for COc1ccc(/C=N/NC(=O)c2ccoc2C)cc1OC ?
Rab9 prom act: inconclusive; ELG1 genotoxic: inconclusive; NPC1 prom act: inconclusive; FLuc counter: inconclusive; SMN2 splice up: 13µM; KinaseGlo FLuc: inactive

What do the screens show for `Cc1c(/C=N/NC(=O)c2sc3ccccc3c2Cl)cnn1C`?
Rab9 prom act: inactive; ELG1 genotoxic: inactive; NPC1 prom act: inactive; FLuc counter: inconclusive; SMN2 splice up: inactive; KinaseGlo FLuc: inactive

How did COc1ccccc1NC(=O)CSc1nnc(-c2ccoc2C)o1 do in these assays?
Rab9 prom act: inconclusive; ELG1 genotoxic: inconclusive; NPC1 prom act: inconclusive; FLuc counter: inactive

Results for COc1ccc(N2CCN(S(=O)(=O)CCNC(=O)c3ccc(OC(C)C)cc3)CC2)cc1 ?
FLuc counter: inactive

Results for CNC(=S)N1N=C2c3ccccc3CCC2C1c1ccccc1Cl (stereo not drawn) ?
Rab9 prom act: inactive; ELG1 genotoxic: inactive; NPC1 prom act: inactive; FLuc counter: inactive

Results for CCC(=O)Nc1ccc(C(=O)NNC(=O)c2ccccc2)cc1 ?
Rab9 prom act: inactive; ELG1 genotoxic: inactive; NPC1 prom act: inactive; FLuc counter: inactive; KinaseGlo FLuc: inactive

What do the screens show for `Nc1c(-c2cccc([N+](=O)[O-])c2)nc2ccccn12`?
Rab9 prom act: 3.2µM; ELG1 genotoxic: inconclusive; NPC1 prom act: inconclusive; FLuc counter: 17µM; SMN2 splice up: inconclusive; KinaseGlo FLuc: inconclusive
